Experimental data reported in article PMC7862700, “An all-to-all approach to the identification of sequence-specific readers for epigenetic DNA modifications on cytosine”.

Assays:
Assay in all cases: DAPPL (digital affinity profiling via proximity ligation, sequencing); 10 mM Tris-HCl pH 7.5, 50 mM NaCl, 1 mM DTT, 4% glycerol, room temperature, 30 min; GST-TFs on glutathione beads, 16-mer random dsDNA library, 0.1% formaldehyde crosslink after washing; high values mean tight binding
FLI1 = molecular target: T1, FLI1 (Homo sapiens, UniProt Q01543 1-452); conditions: protein: recombinant; tags: N-terminal GST; dsDNA, one strand shown
T1 sequence: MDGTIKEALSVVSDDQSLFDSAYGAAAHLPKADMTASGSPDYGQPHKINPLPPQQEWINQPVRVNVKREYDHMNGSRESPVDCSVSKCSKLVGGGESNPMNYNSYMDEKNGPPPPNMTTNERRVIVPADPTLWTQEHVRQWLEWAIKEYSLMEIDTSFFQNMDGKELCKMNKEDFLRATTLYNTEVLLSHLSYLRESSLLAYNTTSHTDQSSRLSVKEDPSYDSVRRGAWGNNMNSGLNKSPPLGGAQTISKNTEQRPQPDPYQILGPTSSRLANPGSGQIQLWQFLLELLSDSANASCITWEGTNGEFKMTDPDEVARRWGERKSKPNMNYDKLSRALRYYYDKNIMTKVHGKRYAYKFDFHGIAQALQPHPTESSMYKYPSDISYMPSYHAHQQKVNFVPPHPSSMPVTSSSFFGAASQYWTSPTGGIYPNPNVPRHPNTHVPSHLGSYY
How it was run: (§1)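 GST fusions of human transcription factors were expressed in yeast and captured with glutathione beads. Once given DNA barcodes and pooled alongside a tag-only sample, they were incubated for 30 min at room temperature with 200 nmole of a random double-stranded 16-mer DNA library in Tris/NaCl/DTT/glycerol buffer, then washed, crosslinked (0.1% formaldehyde), proximity-ligated, PCR-amplified and sequenced on an Illumina NextSeq500. The binding signal of each hexamer is its read frequency for a factor divided by its frequency for the tag-only sample.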

ELK1 = molecular target: T2, ELK1 (Homo sapiens, UniProt P19419 1-428); conditions: protein: recombinant; tags: N-terminal GST; dsDNA, one strand shown
T2 sequence: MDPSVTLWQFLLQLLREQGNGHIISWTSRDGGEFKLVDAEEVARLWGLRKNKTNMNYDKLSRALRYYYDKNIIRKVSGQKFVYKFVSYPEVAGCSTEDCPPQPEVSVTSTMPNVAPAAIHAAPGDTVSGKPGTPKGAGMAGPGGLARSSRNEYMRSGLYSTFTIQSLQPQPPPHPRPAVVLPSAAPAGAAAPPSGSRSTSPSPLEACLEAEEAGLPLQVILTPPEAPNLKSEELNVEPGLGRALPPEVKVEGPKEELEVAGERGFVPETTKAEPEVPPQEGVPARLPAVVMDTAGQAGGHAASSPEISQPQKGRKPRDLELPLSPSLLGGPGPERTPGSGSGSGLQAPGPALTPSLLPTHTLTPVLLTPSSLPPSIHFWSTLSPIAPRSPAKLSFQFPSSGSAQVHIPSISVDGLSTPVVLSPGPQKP
How it was run: as §1

GABPA = molecular target: T3, GABPA (Homo sapiens, UniProt Q06546 1-454); conditions: protein: recombinant; tags: N-terminal GST; dsDNA, one strand shown
T3 sequence: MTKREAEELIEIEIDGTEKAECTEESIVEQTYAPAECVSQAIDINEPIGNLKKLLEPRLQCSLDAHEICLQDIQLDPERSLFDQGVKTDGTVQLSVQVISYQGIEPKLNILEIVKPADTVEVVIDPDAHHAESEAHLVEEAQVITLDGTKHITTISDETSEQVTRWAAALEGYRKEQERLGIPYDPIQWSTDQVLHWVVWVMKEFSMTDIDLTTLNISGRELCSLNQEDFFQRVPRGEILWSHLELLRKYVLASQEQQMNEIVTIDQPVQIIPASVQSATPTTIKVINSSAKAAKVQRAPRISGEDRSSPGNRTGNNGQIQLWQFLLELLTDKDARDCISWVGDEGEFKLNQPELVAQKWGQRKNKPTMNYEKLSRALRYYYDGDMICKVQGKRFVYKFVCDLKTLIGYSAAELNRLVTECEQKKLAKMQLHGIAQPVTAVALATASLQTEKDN
How it was run: as §1

ERG = molecular target: T4, ERG (Homo sapiens, UniProt P11308 1-479); conditions: protein: recombinant; tags: N-terminal GST; dsDNA, one strand shown
T4 sequence: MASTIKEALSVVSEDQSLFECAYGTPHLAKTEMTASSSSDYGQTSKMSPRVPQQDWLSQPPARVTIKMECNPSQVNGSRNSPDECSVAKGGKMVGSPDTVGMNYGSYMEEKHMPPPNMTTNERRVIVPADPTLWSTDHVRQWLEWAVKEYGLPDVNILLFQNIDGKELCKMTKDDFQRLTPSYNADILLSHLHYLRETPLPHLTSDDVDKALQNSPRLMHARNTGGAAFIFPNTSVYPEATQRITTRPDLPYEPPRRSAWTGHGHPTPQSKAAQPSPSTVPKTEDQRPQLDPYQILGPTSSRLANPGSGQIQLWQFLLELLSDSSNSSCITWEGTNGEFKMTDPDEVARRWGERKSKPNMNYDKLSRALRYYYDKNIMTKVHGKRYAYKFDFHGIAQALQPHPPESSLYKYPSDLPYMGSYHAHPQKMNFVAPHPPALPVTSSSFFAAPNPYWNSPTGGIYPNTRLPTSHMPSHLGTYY
How it was run: as §1

ELF1 = ELF1 (Homo sapiens, UniProt P32519 1-619); conditions: protein: recombinant; tags: N-terminal GST; dsDNA, one strand shown
How it was run: as §1

EHF = molecular target: T5, EHF (Homo sapiens, UniProt Q9NZC4 1-300); conditions: protein: recombinant; tags: N-terminal GST; dsDNA, one strand shown
T5 sequence: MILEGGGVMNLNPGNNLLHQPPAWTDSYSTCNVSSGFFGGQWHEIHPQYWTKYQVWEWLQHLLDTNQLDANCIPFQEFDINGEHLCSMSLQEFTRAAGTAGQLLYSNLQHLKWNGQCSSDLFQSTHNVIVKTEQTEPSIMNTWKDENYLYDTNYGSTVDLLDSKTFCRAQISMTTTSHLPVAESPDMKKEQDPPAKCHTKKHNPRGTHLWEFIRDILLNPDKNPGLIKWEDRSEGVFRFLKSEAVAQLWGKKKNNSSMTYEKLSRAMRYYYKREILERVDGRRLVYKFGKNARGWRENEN
How it was run: as §1

SPI1 = SPI1 (Homo sapiens, UniProt P17947 1-270); conditions: protein: recombinant; tags: N-terminal GST; dsDNA, one strand shown
How it was run: as §1

SPIB = SPIB (Homo sapiens, UniProt Q01892 1-262); conditions: protein: recombinant; tags: N-terminal GST; dsDNA, one strand shown
How it was run: as §1

ELK3 = molecular target: T6, ELK3 (Homo sapiens, UniProt P41970 1-407); conditions: protein: recombinant; tags: N-terminal GST; dsDNA, one strand shown
T6 sequence: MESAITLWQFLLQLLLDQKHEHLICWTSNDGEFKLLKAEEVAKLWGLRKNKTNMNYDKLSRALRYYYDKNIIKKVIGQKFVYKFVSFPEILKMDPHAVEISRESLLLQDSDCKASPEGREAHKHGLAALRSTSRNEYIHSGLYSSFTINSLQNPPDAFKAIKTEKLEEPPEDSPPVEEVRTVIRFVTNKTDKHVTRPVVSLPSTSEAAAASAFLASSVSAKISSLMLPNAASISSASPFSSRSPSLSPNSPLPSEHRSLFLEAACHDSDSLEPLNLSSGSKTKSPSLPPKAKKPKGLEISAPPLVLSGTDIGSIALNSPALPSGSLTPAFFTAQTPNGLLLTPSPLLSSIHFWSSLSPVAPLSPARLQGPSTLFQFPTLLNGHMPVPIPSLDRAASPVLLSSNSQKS
How it was run: as §1

FEV = molecular target: T7, FEV (Homo sapiens, UniProt Q99581 1-238); conditions: protein: recombinant; tags: N-terminal GST; dsDNA, one strand shown
T7 sequence: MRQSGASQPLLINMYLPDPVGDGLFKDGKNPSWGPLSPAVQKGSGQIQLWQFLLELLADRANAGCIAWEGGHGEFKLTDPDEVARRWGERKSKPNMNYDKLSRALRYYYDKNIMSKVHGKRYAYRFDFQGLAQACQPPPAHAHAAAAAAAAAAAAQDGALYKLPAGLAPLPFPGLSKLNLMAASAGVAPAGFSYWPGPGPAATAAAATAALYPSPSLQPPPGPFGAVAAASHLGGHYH
How it was run: as §1

ETV5 = ETV5 (Homo sapiens, UniProt P41161 1-510); conditions: protein: recombinant; tags: N-terminal GST; dsDNA, one strand shown
How it was run: as §1

HSF1 = HSF1 (Homo sapiens, UniProt Q00613 1-529); conditions: protein: recombinant; tags: N-terminal GST; chain copies: 3; dsDNA, one strand shown
How it was run: as §1

SPIC = molecular target: T8, SPIC (Homo sapiens, UniProt Q8N5J4 1-248); conditions: protein: recombinant; tags: N-terminal GST; dsDNA, one strand shown
T8 sequence: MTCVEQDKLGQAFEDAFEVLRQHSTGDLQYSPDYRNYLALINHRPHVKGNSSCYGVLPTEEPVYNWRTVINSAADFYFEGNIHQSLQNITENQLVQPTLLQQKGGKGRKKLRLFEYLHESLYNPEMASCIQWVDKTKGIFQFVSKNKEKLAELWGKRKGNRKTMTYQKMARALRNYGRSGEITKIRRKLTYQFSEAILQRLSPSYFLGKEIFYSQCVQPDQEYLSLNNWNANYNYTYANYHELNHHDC
How it was run: as §1

ELF4 = ELF4 (Homo sapiens, UniProt Q99607 1-663); conditions: protein: recombinant; tags: N-terminal GST; dsDNA, one strand shown
How it was run: as §1

ELK4 = molecular target: T9, ELK4 (Homo sapiens, UniProt P28324-2 1-405); conditions: protein: recombinant; tags: N-terminal GST; dsDNA, one strand shown
T9 sequence: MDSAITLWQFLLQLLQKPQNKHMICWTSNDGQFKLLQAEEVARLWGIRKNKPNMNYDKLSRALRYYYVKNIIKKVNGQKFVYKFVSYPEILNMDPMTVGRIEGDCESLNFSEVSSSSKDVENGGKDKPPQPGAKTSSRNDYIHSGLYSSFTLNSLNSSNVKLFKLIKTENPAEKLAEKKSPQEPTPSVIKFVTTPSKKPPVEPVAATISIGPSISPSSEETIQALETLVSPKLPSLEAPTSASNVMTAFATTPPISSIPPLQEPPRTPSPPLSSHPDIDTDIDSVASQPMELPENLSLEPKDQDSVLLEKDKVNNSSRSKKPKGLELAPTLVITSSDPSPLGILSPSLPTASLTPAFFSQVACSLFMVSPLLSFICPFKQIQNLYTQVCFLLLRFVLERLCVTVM
How it was run: as §1

ETV2 = molecular target: T10, ETV2 (Homo sapiens, UniProt O00321 1-342); conditions: protein: recombinant; tags: N-terminal GST; dsDNA, one strand shown
T10 sequence: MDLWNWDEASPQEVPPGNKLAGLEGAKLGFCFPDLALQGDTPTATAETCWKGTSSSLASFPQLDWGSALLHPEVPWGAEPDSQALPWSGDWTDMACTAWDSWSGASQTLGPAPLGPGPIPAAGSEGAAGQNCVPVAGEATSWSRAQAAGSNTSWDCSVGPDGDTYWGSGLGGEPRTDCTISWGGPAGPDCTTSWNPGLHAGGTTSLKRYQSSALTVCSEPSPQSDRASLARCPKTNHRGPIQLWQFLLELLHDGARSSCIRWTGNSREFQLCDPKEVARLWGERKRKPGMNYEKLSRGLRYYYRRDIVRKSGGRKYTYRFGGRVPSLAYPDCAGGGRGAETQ
How it was run: as §1

ELF3 = molecular target: T11, ELF3 (Homo sapiens, UniProt P78545 1-371); conditions: protein: recombinant; tags: N-terminal GST; dsDNA, one strand shown
T11 sequence: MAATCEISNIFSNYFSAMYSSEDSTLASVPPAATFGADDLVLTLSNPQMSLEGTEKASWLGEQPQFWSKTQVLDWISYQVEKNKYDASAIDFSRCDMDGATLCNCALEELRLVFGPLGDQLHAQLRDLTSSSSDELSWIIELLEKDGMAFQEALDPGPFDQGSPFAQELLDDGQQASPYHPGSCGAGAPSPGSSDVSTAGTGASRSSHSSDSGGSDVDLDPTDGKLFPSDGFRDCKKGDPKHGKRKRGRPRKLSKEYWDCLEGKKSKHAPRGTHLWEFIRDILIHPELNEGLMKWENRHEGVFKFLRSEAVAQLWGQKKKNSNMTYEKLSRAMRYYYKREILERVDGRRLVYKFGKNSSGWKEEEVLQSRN
How it was run: as §1

ETV1 = ETV1 (Homo sapiens, UniProt P50549 1-477); conditions: protein: recombinant; tags: N-terminal GST; dsDNA, one strand shown
How it was run: as §1

HSF1, sequence (Q00613 whole entry): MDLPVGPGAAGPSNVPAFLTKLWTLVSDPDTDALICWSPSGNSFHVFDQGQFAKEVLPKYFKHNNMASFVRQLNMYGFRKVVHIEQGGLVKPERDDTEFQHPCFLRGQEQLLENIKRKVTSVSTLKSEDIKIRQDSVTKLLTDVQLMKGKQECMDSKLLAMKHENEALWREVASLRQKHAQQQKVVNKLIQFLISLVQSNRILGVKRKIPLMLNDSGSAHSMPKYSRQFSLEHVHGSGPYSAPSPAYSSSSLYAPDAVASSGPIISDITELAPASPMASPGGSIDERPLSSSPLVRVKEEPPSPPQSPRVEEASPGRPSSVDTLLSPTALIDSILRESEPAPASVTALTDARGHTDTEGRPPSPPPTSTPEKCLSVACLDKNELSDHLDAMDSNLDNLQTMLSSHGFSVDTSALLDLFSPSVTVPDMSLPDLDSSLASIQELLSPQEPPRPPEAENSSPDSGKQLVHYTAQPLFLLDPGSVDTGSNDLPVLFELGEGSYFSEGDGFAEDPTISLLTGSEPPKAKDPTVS
ETV5, sequence (P41161 whole entry): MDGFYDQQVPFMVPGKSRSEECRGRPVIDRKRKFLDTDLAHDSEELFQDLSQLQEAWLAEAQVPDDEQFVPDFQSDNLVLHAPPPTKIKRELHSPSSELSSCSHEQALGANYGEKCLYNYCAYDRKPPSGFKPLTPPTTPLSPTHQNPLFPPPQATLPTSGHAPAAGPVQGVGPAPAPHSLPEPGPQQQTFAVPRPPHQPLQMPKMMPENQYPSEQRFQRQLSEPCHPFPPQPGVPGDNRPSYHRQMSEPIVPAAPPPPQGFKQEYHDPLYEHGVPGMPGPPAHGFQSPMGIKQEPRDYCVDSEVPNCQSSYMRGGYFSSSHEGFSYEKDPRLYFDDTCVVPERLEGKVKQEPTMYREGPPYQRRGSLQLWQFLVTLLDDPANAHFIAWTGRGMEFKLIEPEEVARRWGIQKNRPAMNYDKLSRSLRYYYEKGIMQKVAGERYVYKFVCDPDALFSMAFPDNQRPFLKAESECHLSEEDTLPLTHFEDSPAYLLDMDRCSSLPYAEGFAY
ELF1, sequence (P32519 whole entry): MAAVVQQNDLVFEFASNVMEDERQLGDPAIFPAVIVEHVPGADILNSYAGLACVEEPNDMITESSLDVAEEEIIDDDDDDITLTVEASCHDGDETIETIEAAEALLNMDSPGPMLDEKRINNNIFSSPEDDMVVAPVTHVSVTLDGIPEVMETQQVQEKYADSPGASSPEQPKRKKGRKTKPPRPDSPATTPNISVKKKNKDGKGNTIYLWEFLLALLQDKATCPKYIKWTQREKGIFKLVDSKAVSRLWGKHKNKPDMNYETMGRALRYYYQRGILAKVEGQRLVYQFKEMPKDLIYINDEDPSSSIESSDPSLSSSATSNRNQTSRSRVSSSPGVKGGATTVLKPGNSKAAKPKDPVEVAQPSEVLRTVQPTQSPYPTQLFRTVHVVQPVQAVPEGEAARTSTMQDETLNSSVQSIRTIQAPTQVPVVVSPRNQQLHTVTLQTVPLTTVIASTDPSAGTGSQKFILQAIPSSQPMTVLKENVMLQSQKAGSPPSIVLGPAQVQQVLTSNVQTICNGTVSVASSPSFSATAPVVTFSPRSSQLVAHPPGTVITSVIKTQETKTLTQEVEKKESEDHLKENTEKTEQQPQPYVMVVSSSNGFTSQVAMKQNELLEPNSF
SPIB, sequence (Q01892 whole entry): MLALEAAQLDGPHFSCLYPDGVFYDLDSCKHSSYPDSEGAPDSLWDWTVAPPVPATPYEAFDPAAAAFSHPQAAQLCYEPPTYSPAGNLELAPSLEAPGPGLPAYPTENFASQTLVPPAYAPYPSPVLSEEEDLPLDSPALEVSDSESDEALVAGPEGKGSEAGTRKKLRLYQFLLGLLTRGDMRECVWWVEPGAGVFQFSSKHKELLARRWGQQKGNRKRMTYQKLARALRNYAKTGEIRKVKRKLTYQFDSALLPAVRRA
ETV1, sequence (P50549 whole entry): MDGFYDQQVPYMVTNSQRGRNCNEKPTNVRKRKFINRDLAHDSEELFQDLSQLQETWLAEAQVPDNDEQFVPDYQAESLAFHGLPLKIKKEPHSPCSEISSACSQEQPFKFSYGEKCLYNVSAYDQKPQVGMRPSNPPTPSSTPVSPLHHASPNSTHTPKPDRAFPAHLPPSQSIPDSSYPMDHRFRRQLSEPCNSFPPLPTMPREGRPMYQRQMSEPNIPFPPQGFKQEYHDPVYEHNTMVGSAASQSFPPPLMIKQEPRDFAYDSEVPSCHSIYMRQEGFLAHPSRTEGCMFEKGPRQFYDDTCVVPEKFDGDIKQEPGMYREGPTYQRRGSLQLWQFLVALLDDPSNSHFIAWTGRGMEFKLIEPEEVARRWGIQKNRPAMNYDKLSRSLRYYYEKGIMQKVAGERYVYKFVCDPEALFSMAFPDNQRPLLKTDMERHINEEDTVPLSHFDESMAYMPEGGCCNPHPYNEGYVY
ELF4, sequence (Q99607 whole entry): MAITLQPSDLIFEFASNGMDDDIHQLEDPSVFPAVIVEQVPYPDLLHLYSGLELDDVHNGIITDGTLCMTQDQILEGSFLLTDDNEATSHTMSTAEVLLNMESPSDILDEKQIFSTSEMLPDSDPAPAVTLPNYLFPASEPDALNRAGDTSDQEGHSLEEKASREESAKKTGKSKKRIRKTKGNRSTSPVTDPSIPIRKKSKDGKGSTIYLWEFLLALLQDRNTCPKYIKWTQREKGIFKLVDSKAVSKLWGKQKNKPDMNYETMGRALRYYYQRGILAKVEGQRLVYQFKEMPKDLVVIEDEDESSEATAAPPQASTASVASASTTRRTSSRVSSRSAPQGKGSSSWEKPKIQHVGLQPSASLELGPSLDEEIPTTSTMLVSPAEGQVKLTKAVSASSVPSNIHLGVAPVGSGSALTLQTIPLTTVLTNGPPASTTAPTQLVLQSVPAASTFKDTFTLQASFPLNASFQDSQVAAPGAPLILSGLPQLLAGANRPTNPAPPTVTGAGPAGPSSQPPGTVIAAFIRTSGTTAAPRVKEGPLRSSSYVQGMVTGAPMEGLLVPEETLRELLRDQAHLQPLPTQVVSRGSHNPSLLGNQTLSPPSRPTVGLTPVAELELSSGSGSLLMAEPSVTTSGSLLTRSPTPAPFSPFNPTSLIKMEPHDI

## GTTCAC
FLI1
  binding signal: 1.23 fold enrichment (6-mer frequency, TF over GST control)
ELK1
  binding signal: 1.23 fold enrichment (6-mer frequency, TF over GST control)
GABPA
  binding signal: 1.32 fold enrichment (6-mer frequency, TF over GST control)
ERG
  binding signal: 1.21 fold enrichment (6-mer frequency, TF over GST control)
ELF1
  binding signal: 1.16 fold enrichment (6-mer frequency, TF over GST control)
EHF
  binding signal: 1.13 fold enrichment (6-mer frequency, TF over GST control)
SPI1
  binding signal: 1.18 fold enrichment (6-mer frequency, TF over GST control)
SPIB
  binding signal: 1.19 fold enrichment (6-mer frequency, TF over GST control)
ELK3
  binding signal: 1.18 fold enrichment (6-mer frequency, TF over GST control)
FEV
  binding signal: 1.3 fold enrichment (6-mer frequency, TF over GST control)
ETV5
  binding signal: 1.2 fold enrichment (6-mer frequency, TF over GST control)
HSF1
  binding signal: 1.06 fold enrichment (6-mer frequency, TF over GST control)
SPIC
  binding signal: 1.09 fold enrichment (6-mer frequency, TF over GST control)
ELF4
  binding signal: 1.25 fold enrichment (6-mer frequency, TF over GST control)
ELK4
  binding signal: 1.29 fold enrichment (6-mer frequency, TF over GST control)
ETV2
  binding signal: 1.22 fold enrichment (6-mer frequency, TF over GST control)
ELF3
  binding signal: 1.12 fold enrichment (6-mer frequency, TF over GST control)
ETV1
  binding signal: 1.19 fold enrichment (6-mer frequency, TF over GST control)
